# Active and inactive are the calls of the source. Unless noted, no rule for the calls is given here.
# Tests used:
# [1] = resazurin metabolic signal in HepG2 cells – cell-based, resazurin fluorescence, 24 h, PK04 Diversity Set, profiling panel (AID 1172); conditions: HepG2 viability, higher = more signal; also: test concentration not given here
# [2] = budding yeast growth changes without added modifier – OD600, strain BY4716, 24 h, basal condition, primary screen (AID 1173); conditions: S. cerevisiae BY4716 growth, OD600, 24 h; higher = more signal, called active from +8 up or from −8 down
# [3] = viability profiling in MM1S myeloma cells – cell-based, resazurin fluorescence, basal, 24 h, PK04 Diversity Set, profiling panel (AID 1174); conditions: higher = more signal, called active from +8 up or from −8 down;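 also: MM1S multiple myeloma cell line; test concentration not given here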
# [4] = biological target: Dihydroorotate dehydrogenase (quinone), mitochondrial (Plasmodium falciparum (isolate 3D7)) (UniProt Q08210); assay: inhibition of P. falciparum DHODH – biochemical, C-terminal His tag, absorbance 600 nm, primary screen (AID 1175); conditions: PfDHODH enzyme, DCIP absorbance 600 nm; higher = more signal, called active from +8 up or from −8 down;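 also: recombinant parasite enzyme with a five histidine tag at its C terminus; test concentration not given here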
# Dihydroorotate dehydrogenase (quinone), mitochondrial (Plasmodium falciparum (isolate 3D7)), sequence (Q08210 whole entry, looked up): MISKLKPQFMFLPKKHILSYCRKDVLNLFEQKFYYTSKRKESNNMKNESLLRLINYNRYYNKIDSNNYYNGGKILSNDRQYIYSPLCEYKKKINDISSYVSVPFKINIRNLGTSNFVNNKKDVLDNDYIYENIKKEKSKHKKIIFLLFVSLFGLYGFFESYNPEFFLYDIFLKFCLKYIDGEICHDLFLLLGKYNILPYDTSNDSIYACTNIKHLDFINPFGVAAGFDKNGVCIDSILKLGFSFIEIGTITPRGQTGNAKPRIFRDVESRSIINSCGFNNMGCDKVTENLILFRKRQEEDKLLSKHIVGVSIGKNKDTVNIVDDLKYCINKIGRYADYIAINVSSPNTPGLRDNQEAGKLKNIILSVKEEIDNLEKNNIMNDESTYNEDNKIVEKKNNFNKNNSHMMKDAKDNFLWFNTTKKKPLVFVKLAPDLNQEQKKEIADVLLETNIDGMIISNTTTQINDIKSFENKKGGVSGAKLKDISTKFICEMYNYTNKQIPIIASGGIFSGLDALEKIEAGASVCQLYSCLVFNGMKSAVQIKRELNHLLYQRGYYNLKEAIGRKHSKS
# [5] = inhibition of PAO1 biofilm formation – strain PAO1, LB-PBS medium, absorbance 600 nm, primary screen (AID 1176); also: test concentration not given here; conditions: P. aeruginosa PAO1 growth/biofilm, A600, 12 h; higher = more signal
# [6] = growth modulation of vineyard yeast isolate – strain RM11-1a, OD600, basal, 24 h, primary screen (AID 1177);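 also: cultures grown under basal conditions with no added stressor; test concentration not given here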; conditions: S. cerevisiae RM11-1a growth, OD600, 24 h; higher = more signal, called active from +8 up or from −8 down
# [7] = growth of efflux-deficient E. coli DRC39 – strain DRC39, OD650, 24 h, E. coli filamentation inducers, primary screen (AID 1178);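 also: growth measured as culture turbidity by optical density at 650 nm; test concentration not given here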; conditions: E. coli DRC39 acrAB, higher = more signal, called active from +8 up or from −8 down
# [8] = growth of efflux-deficient E. coli DRC39 – strain DRC39, OD650, 48 h, E. coli filamentation inducers, primary screen (AID 1179);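 also: screen aims at cell division blockers that make cells filament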; conditions: E. coli DRC39 delta-acrAB growth, higher = more signal, called active from +8 up or from −8 down
# [9] = viability profiling in RPMI8226 myeloma cells – cell-based, resazurin fluorescence, basal, 24 h, PK04 Diversity Set, profiling panel (AID 1180); conditions: higher = more signal;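 also: RPMI8826 multiple myeloma cell line at 5000 cells per well; test concentration not given here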
# [10] = biological target: E3 ubiquitin-protein ligase XIAP (Homo sapiens) (UniProt P98170); assay: small molecules binding XIAP protein – biophysical, small-molecule microarray, fluorescence 635 nm, primary screen (AID 1181); conditions: higher = more signal;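 also: score merges 667 nm emission and signal to noise over triplicate slides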
# E3 ubiquitin-protein ligase XIAP (Homo sapiens), sequence (P98170 whole entry, looked up): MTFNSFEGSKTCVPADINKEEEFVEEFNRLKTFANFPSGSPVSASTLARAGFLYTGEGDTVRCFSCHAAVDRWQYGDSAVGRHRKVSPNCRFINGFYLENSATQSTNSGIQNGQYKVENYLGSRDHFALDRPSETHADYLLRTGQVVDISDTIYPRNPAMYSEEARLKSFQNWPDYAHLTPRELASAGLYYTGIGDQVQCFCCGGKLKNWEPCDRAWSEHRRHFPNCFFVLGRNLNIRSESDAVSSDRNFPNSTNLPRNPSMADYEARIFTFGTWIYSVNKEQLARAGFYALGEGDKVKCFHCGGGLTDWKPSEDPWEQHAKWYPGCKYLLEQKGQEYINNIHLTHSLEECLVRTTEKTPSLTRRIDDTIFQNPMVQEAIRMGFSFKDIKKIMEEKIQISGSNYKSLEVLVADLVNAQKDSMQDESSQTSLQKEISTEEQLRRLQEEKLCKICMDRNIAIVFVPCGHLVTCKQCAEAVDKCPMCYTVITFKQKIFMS
Compound,z-score [1],z-score [2],z-score [3],composite z-score [4],z-score [5],z-score [6],z-score [7],z-score [8],z-score [9],composite z-score [10]
COCCOC(=O)N1C(=O)[C@@]2(c3cc(C#CCNC(N)=O)ccc31)[C@H](c1ccc(O)cc1)N1[C@H](c3ccccc3)[C@H](c3ccccc3)OC(=O)[C@H]1[C@@H]2C(N)=O,1.18,0.282 (inactive),-0.96 (inactive),0.329 (inactive),0.0568 (inactive),0.203 (inactive),0.507 (inactive),1.28 (inactive),-0.938,0.0372
[N-]=[N+]=NC[C@H](Cc1ccccc1)NC(=O)c1ccccc1,0.198,-3.7 (inactive),1.46 (inactive),-0.178 (inactive),-0.382 (inactive),-0.401 (inactive),0.487 (inactive),0.352 (inactive),0.839,-0.394
COCC1C2CC[C@H]3C(OCc4ccc(OC)cc4)OC[C@]4(C)[C@H]3C2=C(CN4C(=O)OC(C)(C)C)[C@H](C)C1COC (stereo not given in full),-0.819,-0.316 (inactive),-0.79 (inactive),-0.566 (inactive),0.796 (inactive),-0.688 (inactive),-0.705 (inactive),0.286 (inactive),-0.723,0.441
CC(=O)NCCCC[C@@H]1NC(=O)[C@@H]2C[C@H](C(=O)NCCCCCCN)[C@H](c3cccc(OCCO)c3)N2C1=O,-0.55,-0.652 (inactive),-0.152 (inactive),0.23 (inactive),-0.0617 (inactive),-0.158 (inactive),-0.0095 (inactive),0.211 (inactive),-0.257,0.0896
C=CCN1C(=O)[C@]2(O[C@H](CCO)[C@@H]([Si](C)(C)c3ccc(OC)cc3)[C@@H]2C)c2cc(N3C(=O)COc4ccccc43)ccc21,-5.79,0.346 (inactive),-8.88 (active),0.828 (inactive),-0.34 (inactive),2.96 (inactive),1.55 (inactive),0.68 (inactive),-6.28,0.0356
C=CCNC(=O)[C@H]1[C@@H]2C(=O)O[C@@H](c3ccccc3)[C@@H](c3ccccc3)N2[C@@H](c2ccc(O)cc2)[C@]12C(=O)N(C(=O)OCCOC)c1ccc(C#CCC(C(=O)OC)C(=O)OC)cc12,0.238,1.34 (inactive),-1.25 (inactive),0.638 (inactive),2.17 (inactive),2.19 (inactive),0.216 (inactive),0.136 (inactive),-4.72,-0.0251
CN(C)C(=O)[C@@]1(Cc2ccccc2)COC(c2ccc(OCCCO)cc2)=N1,-0.272,-3.27 (inactive),-0.403 (inactive),0.263 (inactive),-0.841 (inactive),0.536 (inactive),0.704 (inactive),1.19 (inactive),0.449,0.521
Cc1ccc(S[C@]2(C(=O)NCC(C)C)CC(=O)N(C3Cc4ccccc4C3)[C@@H]2c2ccc(CO)cc2I)cc1,0.0073,-1.51 (inactive),-2.16 (inactive),-0.0634 (inactive),0.503 (inactive),0.207 (inactive),-0.0452 (inactive),-0.138 (inactive),-2.55,-0.214
CO[C@H]1O[C@H](CO)[C@@H](OC(=O)Nc2ccc(C#N)cc2)[C@@H]2OC(=O)[C@H](Cc3cccc(Br)c3)C/C=C/C[C@@H](Cc3cccc(Br)c3)C(=O)O[C@@H]12,-1.39,-0.253 (inactive),-3.14 (inactive),-0.631 (inactive),1.23 (inactive),0.99 (inactive),0.295 (inactive),0.432 (inactive),-2.37,-0.355
COc1ccc([Si](C)(C)[C@H]2[C@H](CCO)O[C@@]3(C(=O)N(Cc4ccc(N5C(=O)c6ccccc6Oc6ccccc65)cc4)c4ccccc43)[C@@H]2C)cc1,-1.49,0.884 (inactive),-3.52 (inactive),0.198 (inactive),2.72 (inactive),4.11 (inactive),1.78 (inactive),0.987 (inactive),-3.67,-0.115
O=C1C[C@@](C(=O)NCC(F)(F)F)(c2ccc([N+](=O)[O-])cc2)[C@@H](c2ccc(CO)cc2)N1CC12CC3CC(CC(C3)C1)C2,-1.85,0.188 (inactive),-1.4 (inactive),0.042 (inactive),0.36 (inactive),0.419 (inactive),-0.229 (inactive),-0.684 (inactive),-2.92,0.144
C=C/C=C/[C@@H]1C(=C)CN([C@@H](Cc2ccccc2)C(=O)OC)[C@H]1[C@@H](O)Cc1ccccc1,0.779,-1.03 (inactive),-0.196 (inactive),0.0865 (inactive),0.106 (inactive),0.774 (inactive),0.18 (inactive),-0.45 (inactive),-0.697,-0.0349
COc1ccc([Si](C)(C)[C@H]2[C@H](CCO)O[C@@]3(C(=O)N(Cc4ccccc4)c4ccc(N5C(=O)c6ccccc6Oc6ccccc65)cc43)[C@@H]2C)cc1,-1.6,1.09 (inactive),-4.24 (inactive),0.906 (inactive),2.38 (inactive),3.48 (inactive),0.0105 (inactive),-0.615 (inactive),-3.34,-0.172
COCCCNC(=O)[C@@]1(c2ccc([N+](=O)[O-])cc2)CC(=O)N(C(C)C)[C@@H]1c1ccc(CO)cc1,0.145,-0.569 (inactive),0.879 (inactive),-0.499 (inactive),0.0561 (inactive),-0.203 (inactive),0.0472 (inactive),-0.0495 (inactive),1.24,0.0223
NCCCCCNC(=O)[C@H]1C[C@H]2C(=O)N[C@@H](Cc3ccccc3)C(=O)N2[C@H]1c1ccc(O)cc1,-0.255,-0.53 (inactive),-0.115 (inactive),1.21 (inactive),0.351 (inactive),-0.334 (inactive),0.442 (inactive),0.69 (inactive),-0.518,0.157
COCCOC(=O)N1C(=O)[C@@]2(c3cc(C#CCC(C(=O)OC)C(=O)OC)ccc31)[C@H](C(=O)NC[C@H](O)c1ccccc1)[C@H]1C(=O)O[C@H](c3ccccc3)[C@H](c3ccccc3)N1[C@@H]2c1ccc(O)cc1,0.442,1.14 (inactive),0.73 (inactive),-2.68 (inactive),1.1 (inactive),1.24 (inactive),0.35 (inactive),0.644 (inactive),-1.4,-0.096
C=CC1c2cc(O)c(OC)cc2CCN1Cc1ccc([N+](=O)[O-])o1 (stereo not given),-0.362,0.193 (inactive),0.336 (inactive),0.294 (inactive),-1.03 (inactive),1.11 (inactive),0.148 (inactive),-0.217 (inactive),0.685,0.188
C=CCN1C(=O)[C@@]2(O[C@@H](CCO)[C@H]([Si](C)(C)c3ccc(OC)cc3)[C@H]2C)c2cc(N3CCOC3=O)ccc21,-5.76,1.07 (inactive),-8.77 (active),1.58 (inactive),0.519 (inactive),4.47 (inactive),0.891 (inactive),0.231 (inactive),-6.2,-0.0807
CC(=O)NCCCC[C@@H]1NC(=O)[C@H]2C[C@@H](C(=O)NCCCCCNC(=O)CS)[C@@H](c3cccc(OCCO)c3)N2C1=O,-0.223,0.332 (inactive),-0.0374 (inactive),0.657 (inactive),0.559 (inactive),-0.39 (inactive),-0.0744 (inactive),0.382 (inactive),-0.653,2.75
COCCOC(=O)N1C(=O)[C@@]2(c3cc(C#Cc4ccc(OC)cc4)ccc31)[C@H](C(=O)NC[C@H](O)c1ccccc1)[C@H]1C(=O)O[C@H](c3ccccc3)[C@H](c3ccccc3)N1[C@@H]2c1ccc(OCCO)cc1,1.21,1.95 (inactive),0.0406 (inactive),1.86 (inactive),1.93 (inactive),2.67 (inactive),0.14 (inactive),-0.35 (inactive),-0.285,-0.0883
Cc1c(NC(=O)/C(C#N)=C/c2ccccc2Cl)c(=O)n(-c2ccccc2)n1C,0.294,-1.08 (inactive),0.242 (inactive),-1.73 (inactive),0.543 (inactive),-0.688 (inactive),1.17 (inactive),1.36 (inactive),0.0753,0.197
COc1cc(NN2C(C(O)c3ccccc3)C=CC3C(=O)N(C)C(=O)C32)cc(OC)c1OC (stereo not given),-2.2,0.758 (inactive),-1.23 (inactive),-2.04 (inactive),0.574 (inactive),-0.0472 (inactive),-0.466 (inactive),-0.882 (inactive),-1.32,0.0024
